The results in this text go back to PubChem BioAssay.

Activity calls are given as the source filed them.

Test [1] can be described thus: compounds binding Alexa647 anti-His antibody – biochemical, small-molecule microarray, 635 nm fluorescence, artefact control for SMM control protein annotation, primary screen (AID 1128).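 Also: score merges feature fluorescence with signal-to-noise for each printed compound spot.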 As to conditions: higher = more signal.
Test [2] has as its system Human papillomavirus type 1a E7 protein (residues 1-88). Description: HPV1a E7 small-molecule binders, primary screen, biochemical, small-molecule microarray, residues 1-88, 635 nm (AID 1129). As to conditions: small-molecule microarray binding, fluorescence 635 nm; higher = more signal.
The target of test [3] is Focal adhesion kinase 1 (Homo sapiens) (UniProt Q05397). Kind of test: PTK2 protein binding on printed compound slides – biochemical, small-molecule microarray, 635/667 nm fluorescence, BSA, DTT, primary screen (AID 1130).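 Also: composite of spot emission at 667 nm and signal to noise over triplicate slides.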 As to conditions: 635 nm fluorescence, higher = more signal.
Focal adhesion kinase 1 (Homo sapiens), sequence (Q05397 whole entry, looked up): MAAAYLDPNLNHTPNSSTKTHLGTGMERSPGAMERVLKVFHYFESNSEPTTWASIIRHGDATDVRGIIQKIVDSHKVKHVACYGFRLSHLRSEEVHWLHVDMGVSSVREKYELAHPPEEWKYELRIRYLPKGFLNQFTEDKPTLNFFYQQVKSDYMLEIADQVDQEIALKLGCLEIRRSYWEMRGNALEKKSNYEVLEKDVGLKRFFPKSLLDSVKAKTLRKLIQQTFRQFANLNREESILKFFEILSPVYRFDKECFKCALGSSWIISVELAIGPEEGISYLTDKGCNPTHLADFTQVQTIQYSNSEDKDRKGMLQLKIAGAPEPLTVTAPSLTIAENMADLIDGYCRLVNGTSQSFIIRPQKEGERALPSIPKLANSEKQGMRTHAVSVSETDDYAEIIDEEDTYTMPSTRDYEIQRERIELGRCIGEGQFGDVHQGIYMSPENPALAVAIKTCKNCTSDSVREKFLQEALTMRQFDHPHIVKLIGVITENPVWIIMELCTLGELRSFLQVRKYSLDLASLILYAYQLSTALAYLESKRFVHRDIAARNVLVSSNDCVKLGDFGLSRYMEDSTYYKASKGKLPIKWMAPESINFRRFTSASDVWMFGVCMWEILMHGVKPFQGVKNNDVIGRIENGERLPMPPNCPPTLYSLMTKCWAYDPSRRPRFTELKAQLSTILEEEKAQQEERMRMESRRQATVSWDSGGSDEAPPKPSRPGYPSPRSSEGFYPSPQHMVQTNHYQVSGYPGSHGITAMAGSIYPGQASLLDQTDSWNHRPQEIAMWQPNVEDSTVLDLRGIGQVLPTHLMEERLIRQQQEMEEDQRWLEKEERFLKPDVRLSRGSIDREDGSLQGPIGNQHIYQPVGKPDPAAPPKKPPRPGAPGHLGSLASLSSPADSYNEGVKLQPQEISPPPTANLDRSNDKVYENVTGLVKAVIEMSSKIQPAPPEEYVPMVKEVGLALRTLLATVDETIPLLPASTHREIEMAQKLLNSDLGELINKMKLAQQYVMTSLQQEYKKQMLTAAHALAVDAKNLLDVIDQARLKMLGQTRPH
Test [4] has as its system Fibrinogen (Alexa647-labelled). Kind of test: Alexa647-fibrinogen binding to printed small molecules – biochemical, small-molecule microarray, 635/667 nm fluorescence, artefact control for SMM control-protein annotation, profiling panel (AID 1131).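 Also: z-score merges 667 nm fluorescence with per-spot signal-to-noise over triplicate slides.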 The conditions noted are these: fibrinogen-A647 binding fluorescence, higher = more signal.
For test [5], the target named is Follistatin (Homo sapiens) (UniProt P19883). Description: FST protein binding to printed compounds – biochemical, small-molecule microarray, 635/667 nm fluorescence, primary screen (AID 1132). The conditions noted are these: 635 nm fluorescence, higher = more signal.
Follistatin (Homo sapiens), sequence (P19883 whole entry, looked up): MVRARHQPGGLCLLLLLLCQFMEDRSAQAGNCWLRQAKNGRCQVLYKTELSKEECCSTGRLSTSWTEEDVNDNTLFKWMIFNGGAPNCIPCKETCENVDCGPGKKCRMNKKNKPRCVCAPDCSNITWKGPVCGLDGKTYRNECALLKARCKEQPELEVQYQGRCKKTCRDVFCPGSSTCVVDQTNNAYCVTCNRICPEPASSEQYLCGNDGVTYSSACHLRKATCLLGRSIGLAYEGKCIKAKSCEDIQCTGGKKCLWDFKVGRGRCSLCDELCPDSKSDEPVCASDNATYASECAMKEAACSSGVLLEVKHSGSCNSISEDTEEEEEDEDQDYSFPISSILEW
The target of test [6] is Fibroblast growth factor 2 (Homo sapiens) (UniProt P09038). Kind of test: basic fibroblast growth factor binding to printed compounds – biochemical, small-molecule microarray, 635/667 nm fluorescence, primary screen (AID 1133). As to conditions: FGF2, fluorescence 635/667, higher = more signal.
Fibroblast growth factor 2 (Homo sapiens), sequence (P09038 whole entry, looked up): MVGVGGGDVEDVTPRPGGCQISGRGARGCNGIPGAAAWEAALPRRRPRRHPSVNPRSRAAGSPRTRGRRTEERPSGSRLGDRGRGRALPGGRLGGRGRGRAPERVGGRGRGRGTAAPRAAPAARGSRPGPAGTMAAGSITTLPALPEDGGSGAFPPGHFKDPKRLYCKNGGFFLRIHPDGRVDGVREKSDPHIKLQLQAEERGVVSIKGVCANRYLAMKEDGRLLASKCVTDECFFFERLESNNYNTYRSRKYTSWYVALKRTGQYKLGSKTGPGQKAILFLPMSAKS
The nature of test [7]: JC-1 mitochondrial potential readout, lung cancer cells – cell-based, A549, JC-1 fluorescence, basal, 24 h, 100 nL, profiling panel (AID 1138).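 Also: A549 lung adenocarcinoma cells under basal conditions with no added stimulus; test concentration not given here.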 As to conditions: higher = more signal.
The next test has as its system Lefty1. Description: Lefty1 protein binding to printed compounds – biochemical, small-molecule microarray, 635/667 nm fluorescence, primary screen (AID 1139). As to conditions: fluorescence 635/667, higher = more signal.
The test system of test [8] is wheat germ agglutinin (Triticum aestivum), Alexa647-labelled. Description: Alexa647-WGA lectin binding to printed small molecules – biochemical, small-molecule microarray, 635/667 nm fluorescence, artefact control for SMM control-protein annotation, profiling panel (AID 1140).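 Also: score merges 667 nm feature emission with signal to noise over triplicate slides.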 As to conditions: WGA-A647 binding, 635 nm fluorescence, higher = more signal.
Test [9] deals with Luciferin 4-monooxygenase (Photinus pyralis) (UniProt P08659). Kind of test: inhibition of purified Photinus pyralis luciferase – biochemical, luminescence, purified enzyme, 2006 set, primary screen (AID 1141).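 Also: cell-free assay with purified firefly luciferase at 100 ng per well in PBS; test concentration not given here.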 As to conditions: purified firefly luciferase, SteadyGlo luminescence, 30 min; higher = more signal, called active from +8 up or from −8 down.
Luciferin 4-monooxygenase (Photinus pyralis), sequence (P08659 whole entry, looked up): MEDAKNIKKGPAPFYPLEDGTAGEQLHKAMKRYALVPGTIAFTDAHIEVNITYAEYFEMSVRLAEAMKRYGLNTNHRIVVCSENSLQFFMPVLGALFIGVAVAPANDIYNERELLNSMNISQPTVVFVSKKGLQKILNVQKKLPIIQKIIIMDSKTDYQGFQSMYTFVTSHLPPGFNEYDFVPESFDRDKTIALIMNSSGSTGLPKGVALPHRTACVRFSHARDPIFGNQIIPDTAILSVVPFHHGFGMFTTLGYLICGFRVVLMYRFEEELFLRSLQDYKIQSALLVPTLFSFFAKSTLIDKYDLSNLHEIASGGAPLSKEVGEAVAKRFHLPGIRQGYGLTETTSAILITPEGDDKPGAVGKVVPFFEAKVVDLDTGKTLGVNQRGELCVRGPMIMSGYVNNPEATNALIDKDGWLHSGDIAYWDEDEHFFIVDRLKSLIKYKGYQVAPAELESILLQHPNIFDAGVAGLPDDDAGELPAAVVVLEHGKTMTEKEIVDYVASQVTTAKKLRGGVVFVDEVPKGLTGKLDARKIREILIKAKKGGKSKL
Test [10] concerns Wnt5a (protein binding on small-molecule microarray). Description: small molecules binding Wnt5a protein – biophysical, small-molecule microarray, 635/667 nm fluorescence, primary screen (AID 1142).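 Also: fluorescence read at 667 nm with signal to noise per printed feature.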 The conditions noted are these: 635 nm fluorescence, higher = more signal.
Test [11] can be described thus: ATP-based viability of Huh7 replicon cells – cell-based, CellTiter-Glo luminescence, basal, 48 h, cytotoxicity control for HCV replication inhibitor project, primary screen (AID 1143).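 Also: Huh7 hepatoma cells carrying a hepatitis C replication reporter with no stimulus; test concentration not given here.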 The conditions noted are these: higher = more signal, called active from +8 up or from −8 down. In general terms: In antiviral work, replicon cells carry a viral genome segment that copies itself.

Test [12] in a line: basal CRE-LacZ reporter activity in PC12 – cell-based, unstimulated, primary screen (AID 1145). The conditions noted are these: no forskolin, luminescence, 4.5 h, higher = more signal, called active from +8 up or from −8 down.
A short description of test [13]: forskolin-driven CRE-LacZ activity in PC12 – cell-based, CRE-LacZ reporter, forskolin-stimulated, primary screen (AID 1146).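 Also: PC12 cells with 6xCRE LacZ reporter stimulated by forskolin 10 µM; beta-galactosidase reporter signal reflecting CREB driven transcription.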 As to conditions: luminescence, 4.5 h, higher = more signal, called active from +8 up or from −8 down.
Test [14] deals with Streptavidin (Streptomyces avidinii) (UniProt P22629). Kind of test: compounds binding control protein streptavidin – biophysical, small-molecule microarray, 635/667 nm fluorescence, artefact control for SMM compound annotation, primary screen (AID 1147).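 Also: signal reflects streptavidin binding to arrayed compounds as a control protein.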 The conditions noted are these: higher = more signal.
Streptavidin (Streptomyces avidinii), sequence (P22629 whole entry, looked up): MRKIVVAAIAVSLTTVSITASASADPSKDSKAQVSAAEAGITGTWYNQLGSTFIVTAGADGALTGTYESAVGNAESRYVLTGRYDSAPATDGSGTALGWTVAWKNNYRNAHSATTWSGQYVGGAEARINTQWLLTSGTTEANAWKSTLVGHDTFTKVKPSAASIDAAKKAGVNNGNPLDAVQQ
The nature of test [15]: probe aInhba binding on compound microarray – biochemical, small-molecule microarray, 635/667 nm fluorescence, primary screen (AID 1148).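 Also: score merges 667nm spot fluorescence with signal-to-noise for antibody binding to printed compounds.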 As to conditions: higher = more signal.
Test [16] deals with Torsin-1A (Homo sapiens) (UniProt O14656). Description: TOR1A wild-type binding on microarray – cell lysate, small-molecule microarray, lysate, 635/667 nm, primary screen (AID 1149). The conditions noted are these: COS7 hTOR1A-WT lysate, 635 nm fluorescence, higher = more signal.
Torsin-1A (Homo sapiens), sequence (O14656 whole entry, looked up): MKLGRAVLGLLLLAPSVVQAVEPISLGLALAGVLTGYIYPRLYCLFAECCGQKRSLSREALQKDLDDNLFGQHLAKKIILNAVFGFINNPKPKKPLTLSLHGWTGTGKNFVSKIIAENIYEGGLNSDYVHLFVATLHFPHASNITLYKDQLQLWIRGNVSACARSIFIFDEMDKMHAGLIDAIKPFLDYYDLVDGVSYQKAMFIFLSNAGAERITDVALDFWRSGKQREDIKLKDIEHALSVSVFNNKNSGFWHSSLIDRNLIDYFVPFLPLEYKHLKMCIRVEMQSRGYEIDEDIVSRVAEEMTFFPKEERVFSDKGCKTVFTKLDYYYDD
For test [17] the target is unchanged. Description: torsin A mutant lysate binding on microarrays – cell lysate, small-molecule microarray, COS7 lysate, 635/667 nm fluorescence, primary screen (AID 1150).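 Also: score pools 667 nm emission and signal to noise measuring lysate protein binding.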 The conditions noted are these: COS7 hTOR1A mutant lysate, 635 nm fluorescence, higher = more signal.
Test [18] deals with Sonic hedgehog protein (Shh). Kind of test: Sonic hedgehog microarray binding compounds – biochemical, small-molecule microarray, 635/667 nm fluorescence, primary screen (AID 1151).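 Also: Shh protein binding to compounds spotted on small-molecule microarray slides; score combines spot fluorescence intensity with signal-to-noise across triplicate slides.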 The conditions noted are these: 635 nm fluorescence, higher = more signal.

In the case of `CO[C@H]1O[C@H](CO)[C@@H](OC(=O)Nc2ccc(Oc3ccccc3)cc2)[C@H](OC(=O)Nc2ccccc2-c2ccccc2)[C@H]1OC(=O)Nc1ccccc1-c1ccccc1`, the composite z-score turned out to be 2.31 in [1]; 1.24 in [2]; 1.62 in test [3]; 0.98 in [4]; 0.95 in test [5]; 0.938 in [6]. In addition, the composite z-score with Lefty1 was determined as 0.62; in test [8], 1.38; in test [10] it was 0.595; in test [14] it was 1.25; in test [15], 0.268; with Torsin-1A (Homo sapiens) [16], 0.445. The composite z-score in the test with Torsin-1A (Homo sapiens) [17] was 0.517; in test [18] it was 1.24. The z-score in [7] is -1.28; in [9], -1.02 (inactive); in test [11] it was -6.08 (inactive); in test [12], -0.0017 (inactive); in test [13] it was -1.31 (inactive).

Turning to `CO[C@H]1COC(=O)[C@H](C)NC(=O)CC=C[C@@H](C)[C@H](NS(=O)(=O)c2ccc(C)cc2)COC(=O)[C@@H](OCc2ccccc2)C=C[C@@H]1C`, the composite z-score in [1] is -1.04; in test [2], -0.515; in [3] it was 0.269; in test [4], -0.394; in test [5], 0.641; in [6], 0.574. Besides, the composite z-score is 1.02 with Lefty1; -0.609 in test [8]; 0.0746 in [10]; -0.25 in test [14]; -0.261 in test [15]; 0.196 with Torsin-1A (Homo sapiens) [16]. Moreover, the composite z-score with Torsin-1A (Homo sapiens) [17] came out at 0.316; in test [18], 0.96. The z-score in [7] was 1.87; in [9], -0.893 (inactive); in test [11], 0.0974 (inactive); in test [12] it was 1.06 (inactive); in [13], -0.594 (inactive).

For `COC(=O)C1=CC(c2ccc(CO)cc2)=CC(C2CC2)N(Cc2sc3ccccc3c2Cl)C=C1C(=O)OC` (stereo not given), the composite z-score in test [1] worked out at 3.42; in test [2], 1.19; in test [3] it was 1.46; in [4], 0.896; in test [5] it was 0.851; in test [6] it was 0.3. Moreover, the composite z-score in the test on Lefty1 was determined as 0.573; in [8], 1.49; in test [10], 0.213; in test [14], 2.25; in test [15], 0.23; in the test with Torsin-1A (Homo sapiens) [16] it was 0.454. In addition, the composite z-score with Torsin-1A (Homo sapiens) [17] came to 1.45; in test [18], 0.313. In addition, the z-score in test [7] was 2.04; in test [9], -1.55 (inactive); in test [11] it was -5.35 (inactive); in [12], 0.272 (inactive); in test [13], -1.57 (inactive).

As to `C=CCC(OC(C)=O)[C@@H]1[C@@H](N(Cc2cc3ccccc3o2)C(=O)Cc2ccc(F)cc2)c2cc(OCCCO)ccc2N1C(=O)c1ccc(-c2ccccc2)cc1` (stereo not given in full), the composite z-score in [1] was -1.6; in test [2], -0.844; in test [3], -0.341; in test [4], -1.2; in [5], 0.0166; in test [6] it was -0.287. Moreover, the composite z-score is -0.234 with Lefty1; -0.681 in test [8]; -0.125 in [10]; -0.117 in test [14]; -0.0313 in test [15]; -0.583 with Torsin-1A (Homo sapiens) [16]. Besides, the composite z-score in the test with Torsin-1A (Homo sapiens) [17] is -0.159; in test [18], 0.0351. For the same compound, the z-score is 2.35 in test [7]; -1.06 (inactive) in [9]; 0.15 (inactive) in test [11]; 0.787 (inactive) in test [12]; -0.775 (inactive) in [13].

`CC/C=C/C(=O)N(C[C@@H]1CCCO1)[C@@H]1CC(C(=O)NCCO)=C[C@H](Oc2c(I)cc(CO)cc2OC)[C@H]1O`: the composite z-score in test [1] is 0.224; in test [2], 0.164; in test [3], 0.303; in test [4] it was 0.217; in test [5] it was -0.227; in test [6], -0.273. In addition, the composite z-score with Lefty1 was 0.0903; in test [8] it was 0.701; in test [10] it was -0.0308; in [14], -0.0512; in [15], -0.128; in the test with Torsin-1A (Homo sapiens) [16] it was 0.553. For the same compound, the composite z-score came to 0.267 in the test with Torsin-1A (Homo sapiens) [17] and 0.239 in test [18]. For the same compound, the z-score in test [7] was 1.91; in [9] it was -1.47 (inactive); in test [11], -1.97 (inactive); in test [12] it was 0.858 (inactive); in [13], -2.41 (inactive).
